About 83,000 compounds went through this panel and 20% of them were active in at least one assay; those are over-represented in the sample as a whole.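 Negative percent growth values reflect cell death: -40 means 40% of the cells present at the start died, and -100 means all died.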 Values without a mark were called inactive. Active and inactive are the calls of the source. Rule for the calls: active = growth percent below 10; inactive = the rest.
test system: NCI-H460 lung; assay: NCI-60 one-dose screen, 48 h (100 = growth as untreated, 0 = no growth, -100 = all killed); settings: 10 µM

| SMILES | growth |
| --- | --- |
| O=[N+]([O-])c1ccc(Sc2ccncn2)c([N+](=O)[O-])c1 | 99.3% |
| COc1ccc(NC(=O)CCl)cc1 | 83.1% |
| Cc1cc(=O)cc(C)n1-c1ccccc1 | 107% |
| CC(=O)Oc1ccc(Br)cc1C(=O)O | 106% |
| CC1CCC(C(=O)O)N1 (stereo unspecified) | 115% |
| O=C(CCNNC(=O)c1ccncc1)NCc1ccccc1 | 102% |
| CCOC(=O)c1[nH]c(C)c(C(C)=O)c1C | 103% |
| CCOc1ccc(/C=C/C(=O)c2ccccc2)cc1 | 103% |
| Cc1cc(C)c(N)c(S(=O)(=O)O)c1 | 102% |
| CC(C)CCCC(=O)O | 102% |
| N#Cc1c(N)sc(=S)c2c1CCCC2 | 115% |
| Cc1cccc(C(=O)N(C(C)C)C(C)C)c1 | 99.2% |
| O=C(O)C(c1ccccc1)C(O)c1ccccc1 (stereo unspecified) | 106% |
| S=C(Nc1ccccc1)N1CCCCC1 | 110% |
| N=c1c(C(=O)OCc2ccccc2)ncc(CCl)n1O | 99.4% |
| O=C(c1ccc(O)cc1)c1ccc(O)cc1 | 108% |
| O=C(CS)Nc1ccc2ccccc2c1 | 97.6% |
| O=c1cc(-c2ccccc2)oc2c1ccc1ccccc12 | 97.1% |
| O=c1cc2oc3cc(O)c(O)cc3c(-c3ccccc3O)c-2cc1O | 96% |

| SMILES | growth |
| --- | --- |
| Nc1ccccc1C(=O)Nc1ccc(Cl)cc1Cl | 104% |
| O=C(c1ccc(Cl)cc1)c1ccccc1Cl | 103% |
| CNC(=S)NC(C)(C)C | 113% |
| CCCC(=O)Nc1ccc2c(c1)CN1C(=O)c3ccccc3C1=N2 | 103% |
| c1ccc(/C(=N\N=C(/c2ccccc2)c2cccs2)c2cccs2)cc1 | 105% |
| CCOC(=O)C1=C(C)NC(=O)NC1c1cccs1 (stereo unspecified) | 118% |
| CC1(C)N=C(N)N=C(N)N1c1cccc(Br)c1 | 18.2% |
| Oc1ccc(N=Nc2ccc(Br)cc2)c(O)c1 | 8.13% (active) |
| CN(C)CCC(=O)c1ccc(O)cc1 | 103% |
| COc1nc(N)nc2c1ncn2C1OC(CO)CC1O (stereo unspecified) | 115% |
| O=S(=O)(O)CC(O)CN1CCN(CCO)CC1 (stereo unspecified) | 114% |
| O=[N+]([O-])c1ccc(-c2noc(-c3cccs3)n2)cc1 | 82.7% |
| COc1cc2cc(OC(C)=O)c3cc4c(cc3c2c(OC)c1OC)OCO4 | 103% |
| COC(=O)/C=C1\Sc2cc(F)ccc2NC1=O | 112% |
| CC(=O)c1ccc(C(C)(C)C)cc1 | 106% |
| CCC(O)CC(CC)CO (stereo unspecified) | 94.3% |
| O=[N+]([O-])c1ccc(/C=C/C=C/c2ccccc2)c(Cl)c1 | 84.5% |
| Nc1ccc(CC(=O)O)c(N)c1 | 103% |
| O=[N+]([O-])c1ccc(N=Nc2ccccc2)cc1 | 120% |

test system: HOP-92 NSCLC; assay: as above; settings: 10 µM

| SMILES | growth |
| --- | --- |
| O=[N+]([O-])c1ccc(Sc2ccncn2)c([N+](=O)[O-])c1 | 103% |
| COc1ccc(NC(=O)CCl)cc1 | 87.3% |
| Cc1cc(=O)cc(C)n1-c1ccccc1 | 90.6% |
| CC(=O)Oc1ccc(Br)cc1C(=O)O | 97.8% |
| CC1CCC(C(=O)O)N1 (stereo unspecified) | 102% |
| O=C(CCNNC(=O)c1ccncc1)NCc1ccccc1 | 97.8% |
| CCOC(=O)c1[nH]c(C)c(C(C)=O)c1C | 51% |
| CCOc1ccc(/C=C/C(=O)c2ccccc2)cc1 | 82.6% |
| Cc1cc(C)c(N)c(S(=O)(=O)O)c1 | 99% |
| CC(C)CCCC(=O)O | 73.9% |
| N#Cc1c(N)sc(=S)c2c1CCCC2 | 103% |
| Cc1cccc(C(=O)N(C(C)C)C(C)C)c1 | 79.6% |
| O=C(O)C(c1ccccc1)C(O)c1ccccc1 (stereo unspecified) | 93% |
| S=C(Nc1ccccc1)N1CCCCC1 | 93.3% |
| N=c1c(C(=O)OCc2ccccc2)ncc(CCl)n1O | 97.3% |
| O=C(c1ccc(O)cc1)c1ccc(O)cc1 | 98% |
| O=C(CS)Nc1ccc2ccccc2c1 | 101% |
| O=c1cc(-c2ccccc2)oc2c1ccc1ccccc12 | 50.5% |
| O=c1cc2oc3cc(O)c(O)cc3c(-c3ccccc3O)c-2cc1O | 7.48% (active) |

| SMILES | growth |
| --- | --- |
| Nc1ccccc1C(=O)Nc1ccc(Cl)cc1Cl | 67.2% |
| O=C(c1ccc(Cl)cc1)c1ccccc1Cl | 78.2% |
| CNC(=S)NC(C)(C)C | 83.1% |
| CCCC(=O)Nc1ccc2c(c1)CN1C(=O)c3ccccc3C1=N2 | 95.3% |
| c1ccc(/C(=N\N=C(/c2ccccc2)c2cccs2)c2cccs2)cc1 | 92% |
| CCOC(=O)C1=C(C)NC(=O)NC1c1cccs1 (stereo unspecified) | 107% |
| CC1(C)N=C(N)N=C(N)N1c1cccc(Br)c1 | 83% |
| Oc1ccc(N=Nc2ccc(Br)cc2)c(O)c1 | 64.3% |
| CN(C)CCC(=O)c1ccc(O)cc1 | 98.5% |
| COc1nc(N)nc2c1ncn2C1OC(CO)CC1O (stereo unspecified) | 95.3% |
| O=S(=O)(O)CC(O)CN1CCN(CCO)CC1 (stereo unspecified) | 86.2% |
| O=[N+]([O-])c1ccc(-c2noc(-c3cccs3)n2)cc1 | 91.8% |
| COc1cc2cc(OC(C)=O)c3cc4c(cc3c2c(OC)c1OC)OCO4 | 96.3% |
| COC(=O)/C=C1\Sc2cc(F)ccc2NC1=O | 82.4% |
| CC(=O)c1ccc(C(C)(C)C)cc1 | 80.6% |
| CCC(O)CC(CC)CO (stereo unspecified) | 98.8% |
| O=[N+]([O-])c1ccc(/C=C/C=C/c2ccccc2)c(Cl)c1 | 84.4% |
| Nc1ccc(CC(=O)O)c(N)c1 | 94.5% |
| O=[N+]([O-])c1ccc(N=Nc2ccccc2)cc1 | 94% |

— PubChem BioAssay (NCI)
